# Test results taken from PubChem BioAssay AID1159602 (The Scripps Research Institute Molecular Screening Center, 2016).
# The whole screen tested about 22,000 compounds, of which about 220 (1%) were called active. No stated cut-off is given here; in the data, active means inhibition above about 35%; inactive means the rest. The sample as a whole holds a higher share of actives than the screen did.
# Target: Mitogen-activated protein kinase kinase kinase 5 (Homo sapiens) (UniProt Q99683)
# Test: ASK1 kinase inhibitors, primary screen, biochemical, AlphaScreen (AID 1159602);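 further: 0% = median of compound wells and 100% = no enzyme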
# Conditions: AlphaScreen MKK6 phosphorylation by ASK1, luminescence; at 7.44 µM; active compounds read high
# Chain of Mitogen-activated protein kinase kinase kinase 5 (Homo sapiens) (Q99683 whole entry, looked up): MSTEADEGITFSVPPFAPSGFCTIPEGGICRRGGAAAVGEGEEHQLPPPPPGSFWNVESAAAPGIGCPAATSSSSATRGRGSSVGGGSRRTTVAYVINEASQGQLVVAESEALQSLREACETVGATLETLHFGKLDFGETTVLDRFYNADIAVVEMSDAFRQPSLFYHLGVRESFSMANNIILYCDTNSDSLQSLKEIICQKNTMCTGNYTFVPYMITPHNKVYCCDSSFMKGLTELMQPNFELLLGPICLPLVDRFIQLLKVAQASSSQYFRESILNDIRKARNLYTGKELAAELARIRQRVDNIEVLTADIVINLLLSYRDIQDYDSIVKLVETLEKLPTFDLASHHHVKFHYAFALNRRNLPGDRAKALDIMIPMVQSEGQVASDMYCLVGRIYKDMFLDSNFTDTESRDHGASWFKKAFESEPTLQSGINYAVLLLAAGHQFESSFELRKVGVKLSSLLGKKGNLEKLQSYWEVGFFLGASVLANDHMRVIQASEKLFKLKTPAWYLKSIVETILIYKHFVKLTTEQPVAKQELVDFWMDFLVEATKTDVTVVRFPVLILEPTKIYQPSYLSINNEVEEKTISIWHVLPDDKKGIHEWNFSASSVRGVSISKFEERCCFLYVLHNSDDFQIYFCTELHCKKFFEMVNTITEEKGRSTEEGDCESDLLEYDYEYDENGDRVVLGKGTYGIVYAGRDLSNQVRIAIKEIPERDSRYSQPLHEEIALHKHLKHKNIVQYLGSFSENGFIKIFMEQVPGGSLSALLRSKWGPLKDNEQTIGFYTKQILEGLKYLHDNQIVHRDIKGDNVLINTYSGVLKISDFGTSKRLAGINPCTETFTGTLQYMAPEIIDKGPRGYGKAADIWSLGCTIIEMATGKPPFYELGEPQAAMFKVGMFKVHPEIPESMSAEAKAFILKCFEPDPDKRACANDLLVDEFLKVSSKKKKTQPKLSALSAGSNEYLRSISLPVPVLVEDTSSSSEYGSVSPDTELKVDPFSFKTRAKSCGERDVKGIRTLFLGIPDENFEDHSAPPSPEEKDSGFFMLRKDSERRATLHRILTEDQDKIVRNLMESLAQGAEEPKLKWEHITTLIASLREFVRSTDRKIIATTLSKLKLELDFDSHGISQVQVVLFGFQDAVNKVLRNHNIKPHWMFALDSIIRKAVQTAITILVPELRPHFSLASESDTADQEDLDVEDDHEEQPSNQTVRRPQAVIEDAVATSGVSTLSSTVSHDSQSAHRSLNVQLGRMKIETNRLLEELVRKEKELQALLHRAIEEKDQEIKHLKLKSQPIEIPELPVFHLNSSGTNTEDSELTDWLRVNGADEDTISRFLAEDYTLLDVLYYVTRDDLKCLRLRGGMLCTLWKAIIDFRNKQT
row,SMILES,inhibition
1,Cc1nn(C)c(C)c1-c1nc(C(=O)NCCc2ccc(O)cc2)cs1,4.91% (inactive)
2,NS(=O)(=O)c1ccc(Nc2nccc(-c3cccc(Cl)c3)n2)cc1,-4.08% (inactive)
3,COc1ccc(CCNC(=O)c2ccnc(-c3ccc(C(=O)NC4CC4)cc3)c2)cc1,-2.59% (inactive)
4,c1ccc(CN2CCC(Nc3nc(NCc4ccc5c(c4)OCO5)nc4c3ncn4C3CCCCC3)CC2)cc1,24.9% (inactive)
5,O=C1CCCN1CCCNc1nc(N2CCN(Cc3ccc4c(c3)OCO4)CC2)nc2c1ncn2-c1ccccc1,14.4% (inactive)
6,c1ccc(Nc2nccc(Nc3ccc(N4CCOCC4)cc3)n2)cc1,25.1% (inactive)
7,FC(F)(F)c1cccc(CNc2nc(N3CCN(Cc4ccc5c(c4)OCO5)CC3)nc3c2ncn3-c2ccccc2)c1,36.7% (active)
8,CC(=O)Nc1ccc(Nc2nc(Nc3ccc(-n4ccnc4)cc3)nc3c2ncn3-c2ccsc2)cc1,4.85% (inactive)
9,CCN(CC)c1nc(NCCCN2CCCC2=O)nc(N2CCC(N3CCOCC3)CC2)n1,2.42% (inactive)
10,COc1ccc(CCNc2ncnc3c2nc(Nc2cccc(N(C)C)c2)n3C(C)C)cc1,27.5% (inactive)
11,c1cnc(Nc2nc(NCc3cccnc3)c3ncn(C4CCCCC4)c3n2)nc1,5.63% (inactive)
12,O=C(NCc1nc2ccccc2[nH]1)c1cc(N2CCCC2CO)nc2ccccc12 (stereo not given),7.25% (inactive)
13,CCCNc1nc(N2CCc3ccccc3C2)nc2c1ncn2-c1ccccc1,6.17% (inactive)
14,CC(=O)Nc1ccc(Nc2cc(C)nc(NCc3ccc4c(c3)OCO4)n2)cc1,5.86% (inactive)
15,CCN(CC)CCNC(=O)c1ccc(Nc2cc(Nc3ccccc3C(=O)NC)c(C(F)(F)F)cn2)c(C)c1,-5.11% (inactive)
16,COc1ccc2c(c1)C[C@H](C(=O)Nc1ccc(-c3cn[nH]c3)cc1N(C)CCN(C)C)NC2,5.32% (inactive)
17,CCNc1nc(Nc2cc(OC)c(OC)c(OC)c2)c2ncn(-c3ccsc3)c2n1,8.63% (inactive)
18,O=C(NCCN1CCOCC1)c1cccc(-c2ccc(N3CCOCC3)nc2)c1,1.42% (inactive)
19,CNC(=O)c1ccccc1Nc1ccnc(Nc2ccc(N3CCOCC3)cc2)c1,8.11% (inactive)
20,NC(=O)c1ccc(-c2nc(Nc3ccc(N4CCOCC4)cc3)c3ncn(-c4ccccc4)c3n2)cc1,4.79% (inactive)
21,Nc1nc(Nc2ccc(N3CCOCC3)cc2)cc(-c2ccc3[nH]ccc3c2)n1,41.8% (active)
22,O=C(Nc1ccncc1)OC1CCN(C(=O)[C@H](O)COc2ccc(Br)cc2)CC1,-3.38% (inactive)

row,SMILES,inhibition
1,O=C1CCCN1CCCNc1cc(NCc2cccnc2)ncn1,2.26% (inactive)
2,Nc1nc(NCCCN2CCCC2=O)cc(Nc2cnccn2)n1,0.26% (inactive)
3,c1ccc(-c2ncn[nH]2)c(Nc2ccnc(Nc3ccc(N4CCOCC4)cc3)c2)c1,37% (active)
4,O=C(Nc1ccc2[nH]ncc2c1)C1CCN(C(=O)[C@H](O)c2cccc(Cl)c2)C1 (stereo not given in full),-11.7% (inactive)
5,FC(F)(F)c1cccc(CNc2ncnc3nc(Nc4ccncn4)[nH]c23)c1,14.3% (inactive)
6,O=C(NCCOc1ccccc1)c1cnc(Nc2cccnc2)s1,4.63% (inactive)
7,Cc1cnc(Nc2cnccn2)nc1NCc1cccnc1,-9.12% (inactive)
8,O=C(Nc1cccc(Cl)c1N1CCC(N2CCCCC2)CC1)c1ccc(Br)o1,9.68% (inactive)
9,CCCNc1ncnc2c1nc(N1CCN(c3ccccn3)CC1)n2C(C)C,-14.9% (inactive)
10,CC(C)n1cnc2c(NCc3cccc(C(F)(F)F)c3)nc(Nc3ccc(OC(F)(F)F)cc3)nc21,-3.35% (inactive)
11,CCNc1nc(C)cc(Nc2ccc(N3CCOCC3)cc2)n1,30.4% (inactive)
12,O=C(NCCO)c1ccc2nc(NCCN3CCOCC3)sc2c1,-9.95% (inactive)
13,COc1nc(N)nc(-c2csc3ccccc23)n1,2.99% (inactive)
14,Cc1cc(Nc2ccccc2)nc(NCc2cccnc2)n1,-4.25% (inactive)
15,c1ccc(CN2CCC(Nc3nc(N4CCc5ccccc5C4)nc4c3ncn4-c3ccsc3)CC2)cc1,9.04% (inactive)
16,CC(C)N(CCNC(=O)c1ccnc(Nc2ccc(C(F)(F)F)cc2)c1)C(C)C,7.8% (inactive)
17,CCCNc1nc(-c2cccc(C(C)=O)c2)nc2nc[nH]c12,6.62% (inactive)
18,COc1cc2nc(Nc3ccc4ncccc4c3)nc(Nc3ccc(NC(C)=O)cc3)c2cc1OC,35.6% (active)
19,COc1cc(NC(=O)c2cnc(-c3ccccc3)s2)cc(OC)c1OC,15% (inactive)
20,Cc1cnc(Nc2ccc(N3CCOCC3)cc2)nc1Nc1ccccc1-c1ncn[nH]1,-18% (inactive)
21,O=C(NC1CC1)c1ccc(-c2ncc(C(=O)Nc3ccc(N4CCOCC4)cc3)s2)cc1,1.95% (inactive)
22,Nc1nc(NCCO)cc(N2CCOCC2)n1,-6.61% (inactive)

row,SMILES,inhibition
1,FC(F)(F)c1cccc(CNc2nc(Nc3ccc(N4CCOCC4)cc3)nc3c2ncn3-c2ccsc2)c1,41.6% (active)
2,CNC(=O)c1cc(F)ccc1Nc1cc(Nc2ccc3nc[nH]c3c2)ncc1C(F)(F)F,-2.41% (inactive)
3,COc1ccc(CCNc2cc(NCc3cccnc3)nc(N)n2)cc1,-6.16% (inactive)
4,Cc1cc(Nc2ccc(N3CCOCC3)cc2)nc(NCc2ccc3c(c2)OCO3)n1,37.3% (active)
5,CC(=O)Nc1ccc(Nc2ccnc(N3CCC(N4CCOCC4)CC3)n2)cc1,-0.1% (inactive)
6,Cn1c(Nc2nc(NCCN3CCOCC3)c3ncn(-c4ccccc4)c3n2)nc2ccccc21,-13.6% (inactive)
7,COc1nc(Nc2ccccc2)nc(-c2csc3ccccc23)n1,-2.87% (inactive)
8,c1ccc(CNc2nc(N3CCN(c4ccccn4)CC3)nc3c2ncn3-c2ccsc2)cc1,19.3% (inactive)
9,FC(F)(F)c1cccc(CNc2ncnc3nc(N4CCC(N5CCOCC5)CC4)[nH]c23)c1,-8.59% (inactive)
10,c1cc(-c2cncc(N3CCOCC3)c2)nc(Nc2ccc3c(c2)OCO3)n1,-4.36% (inactive)
11,COc1ccc(CCNc2cc(-c3ccc(OC)cc3)nc(N)n2)cc1,-5.04% (inactive)
12,Cc1cc(NCc2cccnc2)nc(-c2ccc(C(N)=O)cc2)n1,1.31% (inactive)
13,O=C(NCCN1CCOCC1)c1csc(N2CCC(N3CCOCC3)CC2)n1,-5.25% (inactive)
14,COc1ccc(CNc2nc(-c3cccc(OC(F)(F)F)c3)nc3c2ncn3C(C)C)cc1,-11.1% (inactive)
15,COc1cc2nc(Nc3nccc4ccccc34)nc(Nc3ccccc3)c2cc1OC,-29.2% (inactive)
16,O=C(NC1CC1)c1ccc(-c2nc(NC3CC3)c3ncn(C4CCCCC4)c3n2)cc1,-4.59% (inactive)
17,O=C(NCCCN1CCCC1=O)C1CCN(c2ccc(Cl)nn2)CC1,-13.9% (inactive)
18,O=C(Cc1ccc(Br)cc1)N1CCCC(Nc2cccc3cnccc23)C1 (stereo not given),-21.7% (inactive)
19,COc1ccc(CCNc2cc(C)nc(NCc3ccc4c(c3)OCO4)n2)cc1,15.4% (inactive)
20,FC(F)(F)c1ccc(Cn2cnc3c(NCc4nc5ccccc5[nH]4)nc(N4CCOCC4)nc32)cc1,-1.96% (inactive)
21,Cc1ncn(-c2ccc(Nc3nccc(N4CCc5[nH]ncc5C4)n3)cc2)n1,-13.8% (inactive)
22,Cc1ccc(C(=O)N2CCCC(Nc3cccc4cncc(C)c34)C2)cc1F (stereo not given),-24.3% (inactive)

row,SMILES,inhibition
1,Cn1c(C2COc3ccccc3O2)nc2ccc(-c3cn[nH]c3)cc21 (stereo not given),8.71% (inactive)
2,COc1cc2nc(NCc3cccnc3)nc(NCCN3CCOCC3)c2cc1OC,-7.09% (inactive)
3,Nc1cccc(-c2cncc(C(=O)NCCOc3ccccc3)c2)c1,1.06% (inactive)
4,CCN(CC)C(=O)C1CCCN(c2nc3ncnc(NCCN4CCOCC4)c3[nH]2)C1 (stereo not given),1.62% (inactive)
5,O=C(NCc1ccccc1)c1ccnc(Nc2nccc3ccccc23)c1,-2.15% (inactive)
6,CC(=O)c1cccc(-c2ccc(C(=O)Nc3ccccc3)s2)c1,-3.18% (inactive)
7,Cc1cccc(CC(=O)Nc2cnn(-c3cccc(C(=O)Nc4ccc(N5CCOCC5)cc4)c3)c2)c1,16.2% (inactive)
8,CC(=O)c1cccc(-c2nc3ccc(C(=O)NCCO)cc3s2)c1,0.91% (inactive)
9,COc1ccc(CCNc2cc(C)nc(Nc3cccc(N(C)C)c3)n2)cc1,70.9% (active)
10,COc1cc(Nc2nc(N3CCc4ccccc4C3)nc3c2ncn3-c2ccccc2)cc(OC)c1OC,38.8% (active)
11,O=C(NCCN1CCOCC1)C1CCN(c2ccc(Nc3ccccc3)nn2)CC1,6.22% (inactive)
12,CC(=O)c1cccc(-c2nc3ccc(C(=O)NC4CCN(Cc5ccccc5)CC4)cc3s2)c1,-0.28% (inactive)
13,O=C(NC1CCN(Cc2ccccc2)CC1)c1cc(N2CCCC2CO)nc2ccccc12 (stereo not given),-11.9% (inactive)
14,COc1cc(Nc2nc(NCc3cccc(C(F)(F)F)c3)c3ncn(-c4ccsc4)c3n2)cc(OC)c1OC,15.7% (inactive)
15,Nc1cccc(-c2cc(Nc3ccccc3)ncn2)c1,4.09% (inactive)
16,CC(C)n1cnc2c(NC3CCN(Cc4ccccc4)CC3)nc(NC3CCN(Cc4ccccc4)CC3)nc21,8.61% (inactive)
17,COc1ccc(CCNc2nc(-c3ccccc3)nc3c2ncn3CCN2CCCC2=O)cc1,-23.4% (inactive)
18,NC(=O)c1ccc(-c2nc(NCCO)c3ncn(-c4ccsc4)c3n2)cc1,0.26% (inactive)
19,c1ccc2[nH]c(CNc3ncnc4nc(N5CCC(N6CCOCC6)CC5)[nH]c34)nc2c1,-21.4% (inactive)
